{"source": "PubChem BioAssay (EPA / NIEHS)", "note": "Activity calls are given as the source filed them. Rule for the calls: active = hit-call score of the fitted dose curve at least 0.9, where 1 is the maximum; inactive = score below 0.9.", "data": [{"read-out": "not listed separately", "experiment": "BSK_3C_SRB: Viability Assessment in the BioMAP Diversity Plus: 3C Assay (AID 2283023);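 note: cells read 24 h after compound dosing; fitted both ways against DMSO so a hit may be signal rise or drop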", "conditions": "primary human endothelial cells (HUVEC)", "method_in_brief": "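Human umbilical vein endothelial cells in the 3C system, treated 24 h. Total protein measured by 0.1% sulforhodamine B staining after 10% TCA fixation, read at 560 nm; bidirectional fit versus DMSO.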", "values": [{"smiles": "CCOC(=O)c1ccc(O)cc1", "outcome": "inactive"}, {"smiles": "CCCCC(CC)COC(=O)c1ccccc1C(=O)O", "note": "(stereo unspecified)", "outcome": "inactive"}, {"smiles": "C=CCOC(Cn1ccnc1)c1ccc(Cl)cc1Cl", "note": "(stereo unspecified)", "outcome": "inactive"}, {"smiles": "O=C(c1ccccc1)C1CCCCC1", "outcome": "inactive"}, {"smiles": "CCOC(=O)COc1cc(-n2ncc(C(F)(F)F)c(C)c2=O)c(F)cc1Cl", "outcome": "inactive"}, {"smiles": "O=C(Nc1ccc([N+](=O)[O-])cc1Cl)c1cc(Cl)ccc1O", "AC50": "0.589 µM (active)"}, {"smiles": "CCN(CC)C(=O)c1cccc(C)c1", "outcome": "inactive"}, {"smiles": "C#CCOC(=O)[C@@H](C)Oc1ccc(Oc2ncc(Cl)cc2F)cc1", "outcome": "inactive"}, {"smiles": "CC(C)CCCCCCc1ccc(O)cc1", "AC50": "9.24 µM (active)"}, {"smiles": "COC(=O)c1c(Cl)nn(C)c1S(=O)(=O)NC(=O)Nc1nc(OC)cc(OC)n1", "outcome": "inactive"}, {"smiles": "CC(=O)S[C@@H]1CC2=CC(=O)CC[C@]2(C)[C@H]2CC[C@@]3(C)[C@@H](CC[C@@]34CCC(=O)O4)[C@H]12", "AC50": "25.7 µM (active)"}, {"smiles": "O=C(O)C1(C(=O)Nc2ccc(Cl)cc2Cl)CC1", "outcome": "inactive"}]}, {"read-out": "Matrix Metallopeptidase 1 (MMP1), MMP1 (gene 4312)", "experiment": "BSK_BE3C_MMP1: BioMAP Diversity Plus: BE3C Assay for Matrix Metallopeptidase 1 (MMP1) Biomarker Activity (AID 2283024)", "conditions": "primary human bronchial epithelial cells; actives raise or lower the signal", "method_in_brief": "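Dose cells, wait 24 h, run MMP1 ELISA; cells are human bronchial epithelial primaries. Both increases and decreases relative to DMSO counted.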", "values": [{"smiles": "CC1(C)C(C=C(Cl)Cl)C1C(=O)OCc1cccc(Oc2ccccc2)c1", "note": "(stereo unspecified)", "outcome": "inactive"}, {"smiles": "CCN(Cc1c(F)cccc1Cl)c1c([N+](=O)[O-])cc(C(F)(F)F)cc1[N+](=O)[O-]", "outcome": "inactive"}, {"smiles": "COCCO", "outcome": "inactive"}, {"smiles": "COc1c(Cl)ccc(Cl)c1C(=O)O", "outcome": "inactive"}, {"smiles": "CCCN(CCC)C(=O)SCC", "outcome": "inactive"}, {"smiles": "CCCCOC(=O)[C@@H](C)Oc1ccc(Oc2ccc(C(F)(F)F)cn2)cc1", "outcome": "inactive"}, {"smiles": "c1ccc2[nH]c(-c3cscn3)nc2c1", "outcome": "inactive"}, {"smiles": "COC(=O)c1ccccc1S(=O)(=O)NC(=O)Nc1nc(OC(F)F)cc(OC(F)F)n1", "outcome": "inactive"}, {"smiles": "CCCCCOC(=O)COc1cc(N2C(=O)C3=C(CCCC3)C2=O)c(F)cc1Cl", "outcome": "inactive"}, {"smiles": "O=C(O)c1ccccc1", "outcome": "inactive"}, {"smiles": "CCCCCCC(C)OC(=O)COc1nc(F)c(Cl)c(N)c1Cl", "note": "(stereo unspecified)", "outcome": "inactive"}, {"smiles": "COC(=O)c1ccccc1C(=O)O", "outcome": "inactive"}, {"smiles": "CCCOC(=O)NCCCN(C)C", "outcome": "inactive"}, {"smiles": "CC(=O)[C@H]1CC[C@H]2[C@@H]3CCC4=CC(=O)CC[C@]4(C)[C@H]3CC[C@]12C", "AC50": "7.49 µM (active)"}, {"smiles": "CCOC(=O)C(C)Oc1ccc(Oc2nc3ccc(Cl)cc3o2)cc1", "note": "(stereo unspecified)", "outcome": "inactive"}, {"smiles": "C[C@]12CC[C@@H]3c4ccc(O)cc4C[C@@H](CCCCCCCCCS(=O)CCCC(F)(F)C(F)(F)F)[C@H]3[C@@H]1CC[C@@H]2O", "note": "(stereo partly specified)", "AC50": "0.907 µM (active)"}, {"smiles": "COC(=O)c1ccc(CNS(C)(=O)=O)cc1S(=O)(=O)NC(=O)Nc1nc(OC)cc(OC)n1", "outcome": "inactive"}, {"smiles": "COC(=O)c1cccc(C)c1S(=O)(=O)NC(=O)Nc1nc(OCC(F)(F)F)nc(N(C)C)n1", "outcome": "inactive"}, {"smiles": "CCOC(=O)c1ccc(O)cc1", "outcome": "inactive"}, {"smiles": "CCCCC(CC)COC(=O)c1ccccc1C(=O)O", "note": "(stereo unspecified)", "outcome": "inactive"}, {"smiles": "C=CCOC(Cn1ccnc1)c1ccc(Cl)cc1Cl", "note": "(stereo unspecified)", "outcome": "inactive"}, {"smiles": "O=C(c1ccccc1)C1CCCCC1", "outcome": "inactive"}, {"smiles": "CCOC(=O)COc1cc(-n2ncc(C(F)(F)F)c(C)c2=O)c(F)cc1Cl", "outcome": "inactive"}, {"smiles": "O=C(Nc1ccc([N+](=O)[O-])cc1Cl)c1cc(Cl)ccc1O", "outcome": "inactive"}, {"smiles": "CCN(CC)C(=O)c1cccc(C)c1", "outcome": "inactive"}, {"smiles": "C#CCOC(=O)[C@@H](C)Oc1ccc(Oc2ncc(Cl)cc2F)cc1", "outcome": "inactive"}, {"smiles": "CC(C)CCCCCCc1ccc(O)cc1", "AC50": "32 µM (active)"}, {"smiles": "COC(=O)c1c(Cl)nn(C)c1S(=O)(=O)NC(=O)Nc1nc(OC)cc(OC)n1", "outcome": "inactive"}, {"smiles": "CC(=O)S[C@@H]1CC2=CC(=O)CC[C@]2(C)[C@H]2CC[C@@]3(C)[C@@H](CC[C@@]34CCC(=O)O4)[C@H]12", "outcome": "inactive"}, {"smiles": "O=C(O)C1(C(=O)Nc2ccc(Cl)cc2Cl)CC1", "outcome": "inactive"}]}, {"read-out": "Pselectin, SELP (gene 6403)", "experiment": "BSK_4H_Pselectin: BioMAP Diversity Plus: 4H Assay for Pselectin Biomarker Activity (AID 2283026)", "conditions": "primary human endothelial cells (HUVEC); actives raise or lower the signal", "method_in_brief": "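Human vascular endothelium from umbilical vein; P-selectin measured by ELISA at 24 h post-dose, with cytotoxicity checked by sulforhodamine B total-protein staining in parallel cultures (0.1% SRB after 10% TCA fixation, read at 560 nm).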", "values": [{"smiles": "CC1(C)C(C=C(Cl)Cl)C1C(=O)OCc1cccc(Oc2ccccc2)c1", "note": "(stereo unspecified)", "outcome": "inactive"}, {"smiles": "CCN(Cc1c(F)cccc1Cl)c1c([N+](=O)[O-])cc(C(F)(F)F)cc1[N+](=O)[O-]", "outcome": "inactive"}, {"smiles": "COCCO", "outcome": "inactive"}, {"smiles": "COc1c(Cl)ccc(Cl)c1C(=O)O", "outcome": "inactive"}, {"smiles": "CCCN(CCC)C(=O)SCC", "outcome": "inactive"}, {"smiles": "CCCCOC(=O)[C@@H](C)Oc1ccc(Oc2ccc(C(F)(F)F)cn2)cc1", "outcome": "inactive"}, {"smiles": "c1ccc2[nH]c(-c3cscn3)nc2c1", "outcome": "inactive"}, {"smiles": "COC(=O)c1ccccc1S(=O)(=O)NC(=O)Nc1nc(OC(F)F)cc(OC(F)F)n1", "outcome": "inactive"}, {"smiles": "CCCCCOC(=O)COc1cc(N2C(=O)C3=C(CCCC3)C2=O)c(F)cc1Cl", "outcome": "inactive"}, {"smiles": "O=C(O)c1ccccc1", "outcome": "inactive"}, {"smiles": "CCCCCCC(C)OC(=O)COc1nc(F)c(Cl)c(N)c1Cl", "note": "(stereo unspecified)", "AC50": "30.8 µM (active)"}, {"smiles": "COC(=O)c1ccccc1C(=O)O", "outcome": "inactive"}, {"smiles": "CCCOC(=O)NCCCN(C)C", "outcome": "inactive"}, {"smiles": "CC(=O)[C@H]1CC[C@H]2[C@@H]3CCC4=CC(=O)CC[C@]4(C)[C@H]3CC[C@]12C", "AC50": "31.9 µM (active)"}, {"smiles": "CCOC(=O)C(C)Oc1ccc(Oc2nc3ccc(Cl)cc3o2)cc1", "note": "(stereo unspecified)", "outcome": "inactive"}, {"smiles": "C[C@]12CC[C@@H]3c4ccc(O)cc4C[C@@H](CCCCCCCCCS(=O)CCCC(F)(F)C(F)(F)F)[C@H]3[C@@H]1CC[C@@H]2O", "note": "(stereo partly specified)", "outcome": "inactive"}, {"smiles": "COC(=O)c1ccc(CNS(C)(=O)=O)cc1S(=O)(=O)NC(=O)Nc1nc(OC)cc(OC)n1", "outcome": "inactive"}, {"smiles": "COC(=O)c1cccc(C)c1S(=O)(=O)NC(=O)Nc1nc(OCC(F)(F)F)nc(N(C)C)n1", "outcome": "inactive"}, {"smiles": "CCOC(=O)c1ccc(O)cc1", "outcome": "inactive"}, {"smiles": "CCCCC(CC)COC(=O)c1ccccc1C(=O)O", "note": "(stereo unspecified)", "outcome": "inactive"}, {"smiles": "C=CCOC(Cn1ccnc1)c1ccc(Cl)cc1Cl", "note": "(stereo unspecified)", "outcome": "inactive"}, {"smiles": "O=C(c1ccccc1)C1CCCCC1", "outcome": "inactive"}, {"smiles": "CCOC(=O)COc1cc(-n2ncc(C(F)(F)F)c(C)c2=O)c(F)cc1Cl", "outcome": "inactive"}, {"smiles": "O=C(Nc1ccc([N+](=O)[O-])cc1Cl)c1cc(Cl)ccc1O", "AC50": "0.302 µM (active)"}, {"smiles": "CCN(CC)C(=O)c1cccc(C)c1", "outcome": "inactive"}, {"smiles": "C#CCOC(=O)[C@@H](C)Oc1ccc(Oc2ncc(Cl)cc2F)cc1", "outcome": "inactive"}, {"smiles": "CC(C)CCCCCCc1ccc(O)cc1", "AC50": "9.15 µM (active)"}, {"smiles": "COC(=O)c1c(Cl)nn(C)c1S(=O)(=O)NC(=O)Nc1nc(OC)cc(OC)n1", "outcome": "inactive"}, {"smiles": "O=C(O)C1(C(=O)Nc2ccc(Cl)cc2Cl)CC1", "outcome": "inactive"}]}]}
